From the supplement of paper PMC10849652
About 8,800 targets were measured; listed, in parts, are those with a hit and a random draw of the rest. About 0.5% of all pairs of compound and target were hits.

Assays:
Experiment in all cases: log2 fold change, soluble protein after heating vs DMSO (PISA); higher = thermal stabilisation; K562 lysate, 10 uM; active = over 0.2 and 3.5 SD of the protein, either way, in both replicates (recomputed)
pictilisib = compound: CS(=O)(=O)N1CCN(Cc2cc3nc(-c4cccc5[nH]ncc45)nc(N4CCOCC4)c3s2)CC1 [pictilisib]
Summary of the method: (§1)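 The values are log-two fold changes in thermal stability compared with solvent controls and come from duplicates. They were obtained by TMTpro 16plex LC-MS/MS, with channel sums equalised, on the supernatant after 21,000xg for 90 min. That supernatant came from crude K562 extract at 1 mg/mL protein treated with 10 μM compound for 30 min, heated for 3 min across 48°C-58°C, pooled and brought to 0.5% NP-40 at 4°C.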

crizotinib = compound: C[C@@H](Oc1cc(-c2cnn(C3CCNCC3)c2)cnc1N)c1c(Cl)ccc(F)c1Cl [crizotinib]
Summary of the method: as §1

[1] = compound: C[C@H](C1=CC=C(C=C1)C(=O)NC2=C3C=CNC3=NC=C2)N
Summary of the method: as §1

duvelisib = compound: C[C@H](Nc1ncnc2nc[nH]c12)c1cc2cccc(Cl)c2c(=O)n1-c1ccccc1 [duvelisib]
Summary of the method: as §1

gandotinib = compound: Cc1cc(Nc2cc(CN3CCOCC3)c3nc(C)c(Cc4ccc(Cl)cc4F)n3n2)n[nH]1 [gandotinib]
Summary of the method: as §1

tozasertib = compound: Cc1cc(Nc2cc(N3CCN(C)CC3)nc(Sc3ccc(NC(=O)C4CC4)cc3)n2)n[nH]1 [tozasertib]
Summary of the method: as §1

doramapimod = compound: Cc1ccc(-n2nc(C(C)(C)C)cc2NC(=O)Nc2ccc(OCCN3CCOCC3)c3ccccc23)cc1 [doramapimod]
Summary of the method: as §1

bafetinib = compound: Cc1ccc(NC(=O)c2ccc(CN3CC[C@H](N(C)C)C3)c(C(F)(F)F)c2)cc1Nc1nccc(-c2cncnc2)n1 [bafetinib]
Summary of the method: as §1

[2] = compound: Cc1cccc(CC(=O)N2CCc3c2ccc(-c2cn(C)c4ncnc(N)c24)c3F)n1
Summary of the method: as §1

lapatinib = compound: CS(=O)(=O)CCNCc1ccc(-c2ccc3ncnc(Nc4ccc(OCc5cccc(F)c5)c(Cl)c4)c3c2)o1 [lapatinib]
Summary of the method: as §1

Measured: log2 fold change

CEP152 (UniProt O94986)
Chain of UniProt O94986 (O94986 whole entry, looked up): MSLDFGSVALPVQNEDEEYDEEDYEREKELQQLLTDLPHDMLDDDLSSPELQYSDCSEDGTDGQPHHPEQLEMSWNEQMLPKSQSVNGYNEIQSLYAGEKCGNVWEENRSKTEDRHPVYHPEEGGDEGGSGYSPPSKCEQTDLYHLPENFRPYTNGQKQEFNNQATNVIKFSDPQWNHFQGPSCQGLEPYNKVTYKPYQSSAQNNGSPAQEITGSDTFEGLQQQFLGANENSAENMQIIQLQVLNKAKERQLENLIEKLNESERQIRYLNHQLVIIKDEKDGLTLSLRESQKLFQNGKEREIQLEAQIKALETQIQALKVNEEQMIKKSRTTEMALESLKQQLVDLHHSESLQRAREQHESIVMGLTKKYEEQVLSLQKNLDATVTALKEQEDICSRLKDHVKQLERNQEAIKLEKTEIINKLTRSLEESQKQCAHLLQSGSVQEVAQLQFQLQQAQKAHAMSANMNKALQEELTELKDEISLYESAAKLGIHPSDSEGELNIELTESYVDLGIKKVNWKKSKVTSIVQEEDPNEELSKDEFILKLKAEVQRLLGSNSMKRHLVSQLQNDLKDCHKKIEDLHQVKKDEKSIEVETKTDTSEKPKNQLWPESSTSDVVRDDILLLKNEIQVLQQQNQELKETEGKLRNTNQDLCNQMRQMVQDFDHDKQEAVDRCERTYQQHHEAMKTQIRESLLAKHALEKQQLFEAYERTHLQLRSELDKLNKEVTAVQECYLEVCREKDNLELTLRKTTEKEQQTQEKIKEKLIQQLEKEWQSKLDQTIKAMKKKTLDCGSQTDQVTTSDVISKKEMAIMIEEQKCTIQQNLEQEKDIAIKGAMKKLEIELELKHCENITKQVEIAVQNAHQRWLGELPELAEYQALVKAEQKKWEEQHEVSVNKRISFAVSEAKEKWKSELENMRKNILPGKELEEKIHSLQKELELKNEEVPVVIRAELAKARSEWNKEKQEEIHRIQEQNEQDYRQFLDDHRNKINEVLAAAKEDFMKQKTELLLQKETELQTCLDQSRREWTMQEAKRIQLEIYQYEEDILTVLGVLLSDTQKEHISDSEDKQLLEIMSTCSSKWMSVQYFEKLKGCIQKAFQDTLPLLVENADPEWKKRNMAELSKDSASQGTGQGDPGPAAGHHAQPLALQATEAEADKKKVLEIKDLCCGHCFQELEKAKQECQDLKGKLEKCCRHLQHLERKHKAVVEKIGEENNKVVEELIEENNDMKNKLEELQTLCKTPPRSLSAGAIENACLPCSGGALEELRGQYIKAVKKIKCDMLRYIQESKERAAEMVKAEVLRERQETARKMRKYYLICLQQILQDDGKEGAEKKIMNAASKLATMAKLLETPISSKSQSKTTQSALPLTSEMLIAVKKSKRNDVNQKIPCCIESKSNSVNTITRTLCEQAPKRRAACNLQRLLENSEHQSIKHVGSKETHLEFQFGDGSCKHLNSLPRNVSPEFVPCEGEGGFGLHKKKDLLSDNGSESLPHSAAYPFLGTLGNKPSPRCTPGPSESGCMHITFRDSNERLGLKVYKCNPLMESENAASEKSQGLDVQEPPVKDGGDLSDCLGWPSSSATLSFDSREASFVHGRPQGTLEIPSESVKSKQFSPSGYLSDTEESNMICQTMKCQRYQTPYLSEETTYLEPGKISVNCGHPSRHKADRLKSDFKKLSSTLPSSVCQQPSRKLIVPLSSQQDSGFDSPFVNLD
inactive: pictilisib -0.013 | crizotinib -0.22 | [1] -0.089 | duvelisib -0.017 | gandotinib 0.006 | tozasertib -0.114 | doramapimod -0.057 | bafetinib -0.071 | [2] 0.058

CDAN1 (UniProt H3BPZ6)
inactive: crizotinib 0.118 | doramapimod 0.059

AVEN (UniProt Q9NQS1)
inactive: pictilisib 0.022 | crizotinib -0.08 | [1] -0.462 | duvelisib 0.014 | gandotinib 0.262 | tozasertib 0.084 | doramapimod 0.068 | bafetinib -0.097 | [2] 0.338

C3AR1 (UniProt Q16581)
Chain of UniProt Q16581 (Q16581 whole entry, looked up): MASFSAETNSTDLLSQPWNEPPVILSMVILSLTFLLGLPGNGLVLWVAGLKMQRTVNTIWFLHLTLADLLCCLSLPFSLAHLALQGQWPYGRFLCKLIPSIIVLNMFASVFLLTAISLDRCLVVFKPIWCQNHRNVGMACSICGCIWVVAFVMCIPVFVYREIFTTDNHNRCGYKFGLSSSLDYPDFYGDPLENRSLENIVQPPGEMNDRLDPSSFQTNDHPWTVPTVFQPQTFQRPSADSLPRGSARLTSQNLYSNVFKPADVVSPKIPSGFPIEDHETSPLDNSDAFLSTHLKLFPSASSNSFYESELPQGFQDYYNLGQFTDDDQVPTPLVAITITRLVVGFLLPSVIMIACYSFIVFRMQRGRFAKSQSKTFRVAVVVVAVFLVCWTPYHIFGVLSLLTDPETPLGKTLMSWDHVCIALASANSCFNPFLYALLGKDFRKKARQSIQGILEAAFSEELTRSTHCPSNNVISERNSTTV
inactive: pictilisib -0.023 | crizotinib 0.02 | [1] -0.025 | gandotinib 0.043 | doramapimod -0.01 | bafetinib 0.111 | [2] 0.099

CASC1 (UniProt Q6TDU7)
inactive: pictilisib -0.06 | [1] -0.175 | gandotinib 0.058 | bafetinib 0.953 | [2] 0.095

CACUL1 (UniProt Q86Y37)
inactive: lapatinib -0.26 | crizotinib 0.037 | [1] 0.061 | duvelisib 0.044 | gandotinib -0.151 | tozasertib 0.094 | doramapimod 0.029 | [2] 0.08

C1orf131 isoform 5 (UniProt Q8NDD1)
inactive: lapatinib 0.065 | crizotinib -0.006 | [1] -0.16 | duvelisib 0.028 | gandotinib 0.076 | tozasertib 0.03 | doramapimod -0.008 | [2] 0.177

CCND3 (UniProt P30281)
Chain of UniProt P30281 (P30281 whole entry, looked up): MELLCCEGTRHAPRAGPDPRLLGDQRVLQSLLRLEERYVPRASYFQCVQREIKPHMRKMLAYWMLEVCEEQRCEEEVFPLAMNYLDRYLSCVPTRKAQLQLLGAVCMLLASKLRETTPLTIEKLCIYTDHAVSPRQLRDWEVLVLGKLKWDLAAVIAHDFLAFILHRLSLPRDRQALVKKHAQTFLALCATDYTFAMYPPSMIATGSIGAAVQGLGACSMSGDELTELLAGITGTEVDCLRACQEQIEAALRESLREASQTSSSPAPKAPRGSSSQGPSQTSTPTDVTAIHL
inactive: pictilisib -0.01 | crizotinib -0.083 | [1] -0.175 | duvelisib 0.015 | gandotinib -0.022 | tozasertib 0.073 | doramapimod 0.101 | bafetinib 0.003 | [2] 0.096

BUD13 (UniProt Q9BRD0)
inactive: pictilisib 0.104 | crizotinib -0.044 | [1] -0.053 | duvelisib 0.08 | gandotinib 0.045 | tozasertib 0.008 | doramapimod 0.014 | bafetinib -0.134 | [2] 0.114

ATPSCKMT (UniProt Q6P4H8)
Chain of UniProt Q6P4H8 (Q6P4H8 whole entry, looked up): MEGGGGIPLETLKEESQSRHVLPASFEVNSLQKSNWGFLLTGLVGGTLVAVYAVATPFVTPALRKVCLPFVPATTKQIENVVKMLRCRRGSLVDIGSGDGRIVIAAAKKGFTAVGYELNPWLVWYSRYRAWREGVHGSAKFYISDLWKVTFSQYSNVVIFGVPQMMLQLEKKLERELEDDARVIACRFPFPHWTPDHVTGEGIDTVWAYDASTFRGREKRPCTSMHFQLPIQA
inactive: pictilisib -0.113 | crizotinib -0.039 | duvelisib -0.036 | tozasertib -0.219 | doramapimod 0.022 | bafetinib -0.034

BRAF (UniProt P15056)
inactive: pictilisib -0.025 | crizotinib -0.099 | [1] -0.086 | duvelisib 0.015 | gandotinib 0.014 | tozasertib -0.013 | [2] 0.065
active: bafetinib 0.64

BCORL1 isoform 3 (UniProt Q5H9F3)
inactive: crizotinib -0.162 | duvelisib 0.1 | gandotinib 0.238 | tozasertib 0.049 | doramapimod 0.117 | [2] 0.475
active: [1] -0.577

CDC14A isoform 2 (UniProt Q9UNH5)
inactive: lapatinib 0.062 | crizotinib 0.031 | doramapimod 0.108

ATXN2 (UniProt F8WB06)
inactive: duvelisib 0.187

CEP128 (UniProt Q6ZU80)
inactive: pictilisib -0.123 | duvelisib -0.022 | gandotinib 0.331 | tozasertib 0.027 | bafetinib -0.043 | [2] 0.297
active: [1] -1.2

C15orf39 (UniProt Q6ZRI6)
inactive: pictilisib -0.04 | crizotinib 0.043 | [1] 0.025 | duvelisib -0.049 | gandotinib -0.076 | tozasertib 0.097 | doramapimod 0 | bafetinib 0.19 | [2] -0.055

CDK16 isoform 2 (UniProt Q00536)
active: gandotinib 0.533
inactive: lapatinib 0.046 | crizotinib 0.063 | [1] -0.016 | duvelisib 0.043 | doramapimod 0.012 | bafetinib -0.007 | [2] -0.05

CDCA8 (UniProt Q53HL2)
inactive: pictilisib 0.072 | [1] 0.319 | duvelisib 0.031 | gandotinib -0.031 | tozasertib -0.047 | bafetinib -0.217 | [2] -0.128

ATG10 (UniProt Q9H0Y0)
Chain of UniProt Q9H0Y0 (Q9H0Y0 whole entry, looked up): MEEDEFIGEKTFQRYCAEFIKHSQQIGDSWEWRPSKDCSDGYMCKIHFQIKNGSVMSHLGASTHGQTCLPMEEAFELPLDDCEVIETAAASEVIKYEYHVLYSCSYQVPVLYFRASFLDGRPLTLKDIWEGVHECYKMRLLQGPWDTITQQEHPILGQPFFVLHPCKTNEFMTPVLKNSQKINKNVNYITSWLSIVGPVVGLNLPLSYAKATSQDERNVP
inactive: pictilisib -0.051 | crizotinib -0.008 | [1] 0.021 | duvelisib 0.065 | gandotinib -0.023 | tozasertib -0.087 | doramapimod -0.014 | bafetinib 0.012 | [2] 0.063

CD80 (UniProt P33681)
inactive: lapatinib 0.122 | crizotinib -0.007 | duvelisib 0.104 | gandotinib -0.086 | tozasertib 0.088 | doramapimod -0.008 | [2] 0.016
active: [1] 0.395

BMT2 (UniProt Q1RMZ1)
Chain of UniProt Q1RMZ1 (Q1RMZ1 whole entry, looked up): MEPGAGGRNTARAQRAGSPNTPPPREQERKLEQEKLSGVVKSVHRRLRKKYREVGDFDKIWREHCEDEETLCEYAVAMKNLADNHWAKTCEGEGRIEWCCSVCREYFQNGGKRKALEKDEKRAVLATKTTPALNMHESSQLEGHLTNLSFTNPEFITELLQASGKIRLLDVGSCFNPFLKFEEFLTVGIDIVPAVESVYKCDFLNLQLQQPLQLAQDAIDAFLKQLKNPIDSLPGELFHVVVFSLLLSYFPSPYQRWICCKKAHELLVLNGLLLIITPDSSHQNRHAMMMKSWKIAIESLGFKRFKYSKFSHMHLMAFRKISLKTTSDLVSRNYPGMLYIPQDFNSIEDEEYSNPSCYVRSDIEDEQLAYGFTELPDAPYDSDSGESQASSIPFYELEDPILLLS
inactive: [1] 0.116 | gandotinib -0.124 | [2] -0.056

B3GALT6 (UniProt Q96L58)
inactive: pictilisib -0.047 | crizotinib -0.123 | duvelisib 0.045 | doramapimod 0.1 | bafetinib -0.066

CHD9 (UniProt Q3L8U1)
inactive: crizotinib 0.055 | duvelisib 0.106 | gandotinib -0.111 | doramapimod -0.057 | [2] -0.27
active: [1] 1.37

CDC25A (UniProt P30304)
inactive: lapatinib -0.016 | duvelisib -0.014 | doramapimod 0.114

CEP57L1 (UniProt Q8IYX8)
Chain of UniProt Q8IYX8 (Q8IYX8 whole entry, looked up): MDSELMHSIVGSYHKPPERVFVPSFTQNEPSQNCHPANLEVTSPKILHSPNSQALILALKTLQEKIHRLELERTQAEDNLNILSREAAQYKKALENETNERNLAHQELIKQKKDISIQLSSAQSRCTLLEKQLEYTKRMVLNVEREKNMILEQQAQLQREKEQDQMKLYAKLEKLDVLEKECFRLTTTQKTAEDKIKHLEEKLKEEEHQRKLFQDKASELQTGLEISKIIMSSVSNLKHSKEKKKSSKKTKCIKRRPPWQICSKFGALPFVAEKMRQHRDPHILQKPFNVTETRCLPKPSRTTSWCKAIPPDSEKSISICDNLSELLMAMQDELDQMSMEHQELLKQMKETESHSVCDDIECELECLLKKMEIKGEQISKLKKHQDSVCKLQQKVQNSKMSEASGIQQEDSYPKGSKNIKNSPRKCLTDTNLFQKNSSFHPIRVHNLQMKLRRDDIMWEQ
inactive: pictilisib 0.076 | crizotinib 0.056 | [1] -0.039 | duvelisib -0.004 | gandotinib -0.022 | tozasertib -0.07 | doramapimod 0.05 | bafetinib -0.184 | [2] 0.073

CCP110 (UniProt O43303)
Chain of UniProt O43303 (O43303 whole entry, looked up): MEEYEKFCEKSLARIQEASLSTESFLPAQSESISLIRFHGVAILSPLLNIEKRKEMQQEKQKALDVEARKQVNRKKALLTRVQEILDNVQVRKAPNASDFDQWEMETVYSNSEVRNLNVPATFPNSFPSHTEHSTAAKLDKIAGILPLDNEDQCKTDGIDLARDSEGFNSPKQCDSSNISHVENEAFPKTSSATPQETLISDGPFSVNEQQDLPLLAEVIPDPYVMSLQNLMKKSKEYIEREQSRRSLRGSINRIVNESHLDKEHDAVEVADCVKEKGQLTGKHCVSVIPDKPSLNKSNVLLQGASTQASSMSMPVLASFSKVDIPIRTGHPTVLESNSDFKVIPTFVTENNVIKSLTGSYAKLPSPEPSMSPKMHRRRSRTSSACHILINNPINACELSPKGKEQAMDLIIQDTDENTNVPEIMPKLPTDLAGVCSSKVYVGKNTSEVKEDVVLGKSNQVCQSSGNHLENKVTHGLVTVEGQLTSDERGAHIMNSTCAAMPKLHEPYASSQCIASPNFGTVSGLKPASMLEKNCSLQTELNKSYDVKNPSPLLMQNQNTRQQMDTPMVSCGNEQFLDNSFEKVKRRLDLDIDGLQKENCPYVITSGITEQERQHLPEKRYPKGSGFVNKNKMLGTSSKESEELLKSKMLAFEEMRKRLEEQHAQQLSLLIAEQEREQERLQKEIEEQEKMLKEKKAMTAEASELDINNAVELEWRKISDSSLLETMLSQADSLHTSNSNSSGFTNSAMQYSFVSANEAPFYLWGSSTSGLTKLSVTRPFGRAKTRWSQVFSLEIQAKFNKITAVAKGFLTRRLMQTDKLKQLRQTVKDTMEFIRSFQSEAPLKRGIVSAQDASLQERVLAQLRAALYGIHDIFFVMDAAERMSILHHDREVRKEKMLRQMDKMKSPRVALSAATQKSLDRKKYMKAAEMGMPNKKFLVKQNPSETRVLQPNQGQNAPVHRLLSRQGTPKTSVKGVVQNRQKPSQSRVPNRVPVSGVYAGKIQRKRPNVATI
inactive: pictilisib -0.085 | crizotinib -0.006 | duvelisib 0.084 | tozasertib -0.009 | doramapimod 0.009 | bafetinib -0.053

BRAF, A0A2R8Y8E0
inactive: tozasertib 0.035

CDK17 isoform 2 (UniProt Q00537)
inactive: pictilisib -0.008 | crizotinib 0.026 | [1] 0.096 | duvelisib -0.04 | gandotinib 0.042 | tozasertib -0.113 | doramapimod 0.15 | bafetinib -0.033 | [2] -0.359

CCDC130 (UniProt P13994)
inactive: pictilisib -0.003 | crizotinib -0.689 | tozasertib 0.055 | doramapimod 0.617 | bafetinib -0.119

BBS7 (UniProt Q8IWZ6)
inactive: crizotinib -0.036 | [1] 0.003 | duvelisib 0.039 | gandotinib 0.072 | tozasertib 0.021 | doramapimod 0.151 | [2] -0.119

CENPV (UniProt Q7Z7K6)
inactive: pictilisib 0.02 | crizotinib -0.119 | [1] 0.089 | gandotinib -0.193 | tozasertib 0.094 | doramapimod -0.149 | bafetinib -0.163 | [2] -0.36

CAPNS1 (UniProt K7ES78)
inactive: lapatinib 0.162 | crizotinib 0.158 | duvelisib 0.17 | doramapimod -0.08

CHD4, A0A2R8Y521
inactive: lapatinib 0.025 | duvelisib 0.006 | tozasertib 0.081

CDK5RAP1 (UniProt Q96SZ6)
inactive: pictilisib 0.184 | crizotinib -0.027 | [1] 0.051 | duvelisib -0.044 | gandotinib 0.071 | tozasertib 0.015 | doramapimod 0 | bafetinib 0.018 | [2] -0.009

C8orf88 (UniProt P0DMB2)
Chain of UniProt P0DMB2 (P0DMB2 whole entry, looked up): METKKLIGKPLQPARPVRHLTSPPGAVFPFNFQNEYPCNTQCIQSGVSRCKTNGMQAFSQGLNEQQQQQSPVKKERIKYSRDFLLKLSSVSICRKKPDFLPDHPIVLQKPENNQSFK
inactive: pictilisib 0.028 | crizotinib 0.038 | [1] 0.054 | duvelisib 0.058 | gandotinib -0.017 | doramapimod -0.004 | bafetinib -0.016 | [2] -0.095

ATG4D (UniProt Q86TL0)
inactive: pictilisib -0.054 | crizotinib -0.031 | duvelisib 0.109 | tozasertib 0.099 | doramapimod -0.072 | bafetinib -0.056

CEBPZOS (UniProt A8MTT3)
active: [2] 0.203
inactive: lapatinib -0.001 | crizotinib -0.025 | [1] -0.352 | duvelisib 0.035 | gandotinib -0.044 | tozasertib 0.039 | doramapimod 0.177
